A selection: hits, their analogues and other compounds. The true share with any hit is near 2%.
TDP43 rescue – rescues yeast growth from TDP-43 toxicity | AID 652104 | TDP-43 expressing yeast growth rescue, BacTiter-Glo, 24 h | actives 1.8% (n = 410,000) | Potency, µM (titrated, usually from 46.1 µM), without a hit: top-dose growth rescue (activation), actives largely listed as activators; note: % of control where 0% means no effect; nearly all actives have a fitted effect of over 50% in size
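Readout is BacTiter-Glo luminescence of cell growth, so inhibitors register as activators. TDP-43-expressing yeast at OD600=0.02 in galactose medium, after raffinose pregrowth to mid-log, were incubated with compound for 24 hr at 30 deg C.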
Abeta rescue – compounds reversing amyloid beta toxicity in yeast. yeast expressing A-beta42, growth rescue, OD600, 48 h; response scale: 0% DMSO, 100% iron-clioquinol control. Potency, µM (series often up to 46.1 µM), hits mostly activators. actives 0.063% (n = 410,000). AID 1347071; note: nearly all actives have a fitted effect of over 55% in size
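Growth rescue measured by 600 nm absorbance after 48 h yeast culture at 30 C with compound. Values normalized between DMSO and an equimolar ferric chloride plus clioquinol control.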
Glioma ERSR ind – inducers of ER stress response in human glioma cells; U87-MG GRP78 promoter luciferase reporter, 16 h; Potency, µM, inactives show top-dose activation, most hits filed as activators; actives 0.02% (n = 420,000); AID 602332; note: series mostly up to about 76 µM; % of control where 0% means no effect; nearly all actives have a fitted effect of over 35% in size
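Stably transfected U87-MG human glioma cells carrying a GRP78-based luminescent sensor were seeded at 1000 cells/well, pin-dosed with compounds and incubated 16 h. Luciferase reagent was then added, and end-point luminescence was read after 10 min at room temperature.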
aSyn yeast inh – alpha-synuclein toxicity inhibition in yeast; Yeast expressing alpha-synuclein, growth rescue, BacTiter-Glo, 24 h; Potency, µM (top dose mostly 46.1 µM), for the others: at the highest dose growth rescue (activation), hits mostly activators; actives 0.14% (n = 370,000); AID 652106; note: % of control where 0% means no effect; nearly all actives have a fitted effect of over 65% in size
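Galactose-induced alpha-syn yeast (OD600=0.02, raffinose-pregrown) + pinned cpd, 24 hr, 30 deg C; growth by BacTiter-Glo luminescence. Growth restoration scores as activation.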
MBNL1-CUG inh – inhibitors of human MBNL1 binding to CUG repeat RNA. Q9NR56. TR-FRET MBNL1-His/biotin-(CUG)12 binding, 665/545 ratio. Potency, µM (highest dose often 57.5 µM), for inactives: top-dose activity change, negative = inhibition, hits mostly inhibitors. actives 0.036% (n = 280,000); active = well fitted inhibition curve with a large enough effect in the signal ratio, with a control signal flat, not every such curve was filed as active; inconclusive = small, poorly fitted or top-dose-only effect, or effect the other way, or a change in a side signal; inactive = no such curve, though single readings can be large or run the other way; the % refers to the signal ratio; note: % is set by controls: 0 for no effect and ±100 for the full control effect
Target sequence (Q9NR56 whole entry, looked up): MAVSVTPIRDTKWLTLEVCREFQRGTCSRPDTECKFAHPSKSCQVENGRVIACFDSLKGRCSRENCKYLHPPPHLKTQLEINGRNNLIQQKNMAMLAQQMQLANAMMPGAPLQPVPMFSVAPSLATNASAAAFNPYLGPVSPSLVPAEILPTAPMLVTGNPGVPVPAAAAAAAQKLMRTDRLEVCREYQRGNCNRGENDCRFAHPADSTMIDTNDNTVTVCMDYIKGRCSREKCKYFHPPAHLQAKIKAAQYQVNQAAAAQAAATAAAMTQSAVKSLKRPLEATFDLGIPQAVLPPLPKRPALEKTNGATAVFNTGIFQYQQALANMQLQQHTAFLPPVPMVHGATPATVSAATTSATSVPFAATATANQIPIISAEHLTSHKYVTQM
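TR-FRET between His-tagged MBNL1 and biotin-(CUG)12 RNA, detected with Tb anti-His antibody (0.055 ng/ul) and streptavidin-XL665 (5 nM), 60 min at room temperature. Compounds titrated 92 nM to 58 uM; 665/545 nm ratio normalized to buffer and complex controls.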
FUS suppressor – suppressors of FUS proteinopathy in yeast | AID 1347120 | Potency, µM (highest dose often 76.6 µM), actives largely listed as activators | S. cerevisiae FUS-expressing, growth rescue, OD600, 24 h | actives 0.24% (n = 390,000);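 note: plate controls were DMSO vehicle for no effect and reference control for full effect; nearly all actives have a fitted effect of over 55% in size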
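Toxicity suppression screen in FUS-yeast. Cells induced with 2% galactose, starting OD 0.005, treated 24hr at 30C with compounds at multiple final concentrations; growth by OD600.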
The depositor's hits bear a star; i = inactive; ? = inconclusive; . = not tested or not shown; [ ] = another dose, or the depositor's remark. Unless noted, calls come from the whole dose curve; as a rule, active = well fitted curve in the direction sought with a large enough effect; inconclusive = small, poorly fitted or top-dose-only effect, or another doubt; inactive = no such curve, though single readings can be large; an effect the other way counts as inactive or inconclusive. Potency is the fitted concentration of half-maximal effect.

SMILES	TDP43 rescue	Abeta rescue	Glioma ERSR ind	aSyn yeast inh	MBNL1-CUG inh	FUS suppressor
Cc1ccc(/C=C2/NC(=O)N(Cc3ccccc3F)C2=O)s1	17%	i	3%	-11%	-1%	i
COc1cc(CNc2ncnc3c2ncn3[C@H]2CN(Cc3ccc(-c4ccccc4)cc3)C[C@@H](CO)O2)cc(OC)c1OC	9%	i	-2%	-3%	.	?
Cc1ccc2nccnc2c1	.	.	-11%	.	.	.
Cc1cc(-c2ccccc2)n2nc(C)c(C#N)c2n1	16µM*	i	-2%	-12%	-6%	i
O=C1CN(C(=O)c2ccc(S(=O)(=O)N3CCCCC3)cc2)C(c2ccc(F)cc2)c2cc(Br)ccc2N1 (configuration not stated)	10%	i	-4%	.	.	18µM*
Cc1ccc(CNc2nc(Cl)c(C#N)s2)cc1	-6%	i	5%	-1%	8%	i
O=S(=O)(NCC(c1ccco1)S(=O)(=O)c1cccs1)c1ccc(F)c(C(F)(F)F)c1 (configuration not stated)	0.89µM*	i	-2%	.	.	i
COc1ccc(-c2cc(NC=O)c3ncc(-c4ccc(OC)c(OC)c4)n3c2)c(OC)c1	27%	i	-4%	-18%	.	?
CCC1CN(CCNC(=O)c2ccc(N3CCOCC3)cc2)Cc2cc(OC)ccc2O1 (configuration not stated)	.	.	1%	.	.	.
COc1ccc(OCC(=O)Nc2nc3c(s2)CCCC3)cc1	?	i	-1%	11%	-9%	i
COc1cccc(CN(C)C(=O)c2cnn(-c3nccc(-c4ccc5c(c4)OCO5)n3)c2C)c1	.	.	0%	.	.	.
CN(C)c1nc(OCCNC(=O)COc2ccc(Cl)cc2Cl)nc(N(C)C)n1	14µM*	i	-3%	0%	-11%	i
Cc1nc(N2CCCCC2C)c2c(C)c(C(=O)Nc3ccccc3C(F)(F)F)sc2n1 (configuration not stated)	14µM*	i	-1%	-24%	47%	i
CC1CN(C(=O)/C=C/c2ccc([N+](=O)[O-])s2)CC(C)O1 (configuration not stated)	-6%[9.22 µM]	i	-2%	3%	?	i
COc1ccc(CN[C@@H]2CC[C@@]34CCCN3C(=O)CCC[C@H]4C2)cc1OC	.	.	.	.	.	i
CCOC(=O)/C=C(\C)Sc1cc(O)c2ccccc2c1O	-94%	i	-13%	-66%	?	i
O=S(=O)(Nc1cccc(-c2ccc(N3CCOCC3)nn2)c1)c1cc(Cl)ccc1Cl	-10%	i	6%	1%	.	i
O=C(Nc1cccc(NC(=O)c2cccc(F)c2)n1)c1cccc(F)c1	10µM*	i	-2%	-2%	-4%	i
Cc1cccc(/C(N)=N/OC(=O)c2cccc3ccccc23)c1	.	.	.	.	8%	.
CCOc1ccc2nc(NC(=O)c3ccccn3)sc2c1	5%	i	-9%	-3%	-3%	i
O=C(Nc1cccc(C(F)(F)F)c1)Nc1ccon1	20µM*	i	0%	-11%	-14%	i
O=C(Nc1c(Cl)cccc1Cl)c1cc(-c2cccc(O)c2)on1	16µM*	i	0%	.	.	i
CCCC(=O)NC(=S)NNC(=O)c1ccc([N+](=O)[O-])cc1	15%	i	-2%	20µM*	.	i
c1csc(CNc2ncnc3sccc23)c1	14µM*	i	-4%	-2%	.	i
N#CCCSc1nc(N2CCOCC2)c2c(c1C#N)CCCC2	18µM*	i	-7%	15%	2%	i
COc1ccc([N+](=O)[O-])cc1NC1CCCCC1	20µM*	i	-4%	-20%	?	i
